Compounds with a hit are over-represented: about 3.1% of the library has one in this group of screens.
FBA Mtb inh – Mtb fructose-bisphosphate aldolase inhibition; P9WQA3; purified M. tuberculosis FBA, fluorescence read-out; inhibition, % at 1 µM; actives 2.3% (n = 360,000); in the data active means inhibition above about 27%;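 further: 0% = vehicle and 100% = reference inhibitor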
Target sequence (P9WQA3 whole entry, looked up): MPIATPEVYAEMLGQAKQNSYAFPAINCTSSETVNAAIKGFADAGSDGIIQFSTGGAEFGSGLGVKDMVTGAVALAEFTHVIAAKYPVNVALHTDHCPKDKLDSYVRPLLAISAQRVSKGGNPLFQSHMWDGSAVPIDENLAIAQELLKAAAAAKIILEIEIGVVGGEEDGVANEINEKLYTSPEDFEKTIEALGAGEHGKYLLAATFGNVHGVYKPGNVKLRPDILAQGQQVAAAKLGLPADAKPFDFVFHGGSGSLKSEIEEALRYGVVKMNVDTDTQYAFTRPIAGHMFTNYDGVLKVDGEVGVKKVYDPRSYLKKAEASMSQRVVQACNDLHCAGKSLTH
Mtb BioA inh – BioA (M. tuberculosis) enzyme inhibition; AID 602481; inhibition, % at 9.99 µM; actives 0.096% (n = 360,000); purified M. tuberculosis BioA enzyme, plate reader; in the data active means inhibition above about 40%
SARS 3CLpro inh – SARS-CoV 3CLpro protease inhibition; inhibition, % at 6 µM; actives 0.14% (n = 290,000); recombinant SARS-CoV 3CLpro, quenched FRET peptide cleavage; in the data active means inhibition above about 12%
GDH-TPI inh – GDH-TPI coupled enzyme inhibition counter-screen | GDH-TPI coupled enzyme counterscreen, NADH absorbance | inhibition, % at 4.8 µM | actives 1.2% (n = 360,000) | AID 588335; in the data active means inhibition above about 30%;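 further: 0% = DMSO wells and 100% = wells lacking the enzyme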
FadD28 FP inh – inhibitors of Mycobacterium tuberculosis FadD28 bisubstrate binding; FadD28 bisubstrate probe binding, fluorescence polarization; inhibition, % at 12.5 µM; actives 0.22% (n = 360,000); in the data active means inhibition above about 8.5%, passing the limit was not always enough
Active calls of the source: *; nt = no result shown; + = active, no number.

SMILES	FBA Mtb inh	Mtb BioA inh	SARS 3CLpro inh	GDH-TPI inh	FadD28 FP inh
Cc1ccc(NC(=O)/C(C#N)=N/Nc2ccc(C(=O)O)cc2)c(C)c1	-11	-1	4	58*	-2
Nc1ccc(-c2nc3ccccc3o2)cc1	150*	0	0	14	-35
CCCNC(=O)[C@H]1[C@H](CO)[C@H]2Cn3c(ccc(/C=C/c4ccccc4)c3=O)[C@@H]1N2C(C)=O	nt	-2	nt	nt	nt
Nc1nc2sc3c(c2cc1C(=O)NCC(=O)O)CCCC3	-3	6	4	4	1
CCc1cc(=O)oc2c3c(cc(OCC(=O)N[C@H](C(=O)O)[C@H](C)CC)c12)OC(C)(C)CC3	+	-1	-5	17	0
Cc1ccc(Nc2c(-c3ccc(N4CCOCC4)cc3)nc3ncccn23)cc1C	1	-2	-1	7	-1
CCCNC(=O)[C@@H]1[C@@H](CO)[C@@H]2Cn3c(ccc(-c4ccc(F)cc4)c3=O)[C@@H]2N1CCC	nt	7	nt	nt	nt
COc1ccc(CCNc2oc(COc3ccccc3)nc2C#N)cc1	4	4	1	4	-5
COc1ccc(-c2cc(C(=O)NCCCN3CCOCC3)c3ccccc3n2)cc1OC	8	nt	nt	17	0
CCOc1ccc(Nc2ccc(N)c(S(=O)(=O)O)c2)cc1	-1	5	nt	16	22*
COc1cc(NC(=O)c2ccccc2-c2ccccc2)cc(OC)c1OC	nt	nt	-5	nt	nt
COc1ccc(/C=C2\C(=O)N(c3nc(-c4ccc(Br)cc4)cs3)N=C2c2ccccc2)cc1	nt	nt	-5	nt	nt
CC(=O)Nc1ccc(N/C=C/C(=O)C(C)(C)C)cc1	2	0	3	42*	-1
COCCCNc1ccn2nc(-c3ccccc3)cc2n1	21	-1	nt	7	-1
COc1cc2[nH]cc(C(=O)NCCc3ccccc3)c(=O)c2cc1OC	6	1	-4	10	-6
COc1ccc(S(=O)(=O)N[C@@H]2C=C[C@@H](CC(=O)NCc3ccccc3F)O[C@H]2CO)cc1	nt	-1	nt	nt	nt
Oc1ccc(Cl)cc1C1=NNC(c2cccs2)C1 (configuration not stated)	16	2	-2	5	-4
COC1=C/C(=C/c2c(N)n3c(nc2=O)sc2cc(S(C)(=O)=O)ccc23)C=CC1=O	-5	-13	5	52*	2
COc1ccc(/C=N/N=C2\SCC(=O)N2c2c(C)n(C)n(-c3ccccc3)c2=O)cc1OC	-2	nt	-1	41*	-5
CCc1nc2sc3ccccc3c(=O)c2c(=O)n1Cc1ccc(OC)cc1	-3	1	4	34*	-4
C[C@@H]1CN([C@@H](C)CO)C(=O)Cc2cc(NC(=O)CCCN(C)C)ccc2O[C@H]1CN(C)S(=O)(=O)c1cccs1	nt	3	nt	nt	nt
COc1ccc(N(C)C(=O)c2cc3c(s2)-c2ccccc2OC3)c(OC)c1	4	-3	7	30	-3
C[C@@H]1CN([C@H](C)CO)C(=O)c2cccc(NS(C)(=O)=O)c2O[C@H]1CN(C)S(=O)(=O)c1cccs1	nt	0	nt	nt	nt
CN(C)CCCNC(=S)N(CCCO)Cc1cc2cc3c(cc2[nH]c1=O)OCO3	26	1	1	13	0
Cc1noc(C)c1S(=O)(=O)N(C)C[C@H]1Oc2ccc(NC(=O)C3CCCCC3)cc2CC(=O)N([C@@H](C)CO)C[C@H]1C	nt	-1	nt	nt	nt
SMILES	FBA Mtb inh	Mtb BioA inh	SARS 3CLpro inh	GDH-TPI inh	FadD28 FP inh
CN1/C(=C\C(=O)COC(=O)c2ccc(O)cc2)C(C)(C)c2ccccc21	9	-1	-1	29	0
O=C(Nc1ccc(-c2ccccc2)cc1)[C@@H]1[C@@H](CO)[C@@H]2Cn3c(cccc3=O)[C@H]1N2Cc1cncnc1	nt	-1	nt	nt	nt
Cc1ccc(Nc2cc(C)nc3c(C)cccc23)cc1	1	6	0	32*	-1
Cc1cc(C)c(C2=NOC(O)(C(F)(F)F)C2)c(=O)[nH]1 (configuration not stated)	0	0	0	0	-4
CCCNC(=O)N(C)C[C@H]1Oc2ncc(C#CC3CC3)cc2C(=O)N([C@H](C)CO)C[C@@H]1C	nt	0	nt	nt	nt
C[C@@H]1CN([C@H](C)CO)C(=O)c2cc(C#CC(C)(C)O)cnc2O[C@@H]1CN(C)Cc1cncnc1	nt	-2	nt	nt	nt
CC(C)OC(=O)CSc1nc(N)c(C#N)c(-c2cccs2)c1C#N	0	-2	-8	6	-5
COc1cccc(Cn2c3ccc(NC(=O)CCc4ccc(F)cc4)cc3c(=O)n2C)c1	151*	-2	nt	4	-4
O=C(NCc1cccnc1)/C(=C\c1ccc(-c2cccc(Cl)c2)o1)S(=O)(=O)c1ccccc1	0	-1	4	41*	-5
CCn1c(=O)n(CC)c2cc(N3CCCC3)c(NC(=O)c3ccc(F)cc3)cc21	2	17	-5	8	1
Cn1c(-c2ccccc2)c(/C=N/NC(=O)c2ccc(O)cc2)c2ccccc21	3	0	2	52*	-7
CCOc1c2ccc(C(=O)NCc3ccccc3OC)cc2nn1CC	47*	-3	0	-1	2
Cc1c(C(=O)OCC(=O)NC2CCCCC2)oc2ccccc12	4	-2	nt	3	nt
Cc1noc(C)c1S(=O)(=O)Nc1ccc2c(c1)C(=O)N([C@@H](C)CO)C[C@@H](C)[C@H](CN(C)S(C)(=O)=O)OCCCC[C@@H](C)O2	nt	-2	nt	nt	nt
CC(NC(=O)c1ccc(NS(C)(=O)=O)cc1)c1ccccc1 (configuration not stated)	-3	-1	0	-2	2
COc1ccc(/C=N/NC(=O)c2ccccc2O)cc1CN1CCOCC1	5	-1	7	40*	-1
O=c1[nH]c(/C=C/c2ccc([N+](=O)[O-])cc2)c([N+](=O)[O-])c(=O)[nH]1	0	-2	5	31*	-1
CC1(C)CC(=O)C(C=Nc2ccc3c(c2)OCO3)=C(O)C1	1	nt	-4	54*	-2
O=C1C2C(c3ccccc3)=NN(c3ccccc3)C2C(=O)N1c1ccccc1 (configuration not stated)	5	-3	-1	0	0
CN(C)C(=O)CCC(=O)N(C)CC1CCCN(CCc2ccc(F)cc2)C1 (configuration not stated)	188*	7	-3	-1	-5
CN1C(=O)NC(c2ccc(O)cc2)C(C(=O)c2cccs2)C1(O)C(F)(F)F (configuration not stated)	-4	-1	-6	43*	-1
Cc1cc(/C=C(\C#N)C(=O)Nc2ccccc2)c(C)n1-c1ccc2c(c1)OCO2	0	16	-6	18	-3
COc1ccc2nc(N3CCOCC3)cc(C)c2c1	85*	0	2	15	-1
CCc1ccc(-c2cnc3nc[nH]c(=O)c3n2)cc1	135*	-2	nt	6	-2
Cc1ccc(NC(=O)CN(C)CC(=O)N(C)Cc2ccccc2)cc1	-2	2	nt	7	0
COc1ccccc1-c1cc(C(=O)N/N=C/C=C/c2ccccc2[N+](=O)[O-])c2ccccc2n1	1	-2	11	31*	-2

High-throughput results (PubChem BioAssay)
